High-throughput results from PubChem BioAssay.
In the library only some 2.2% were active in any assay of this set; here they are far more common.
KLF5 inh: suppresses KLF5 promoter-driven expression | DLD-1 KLF5 promoter-luciferase reporter, luminescence | 290,000 tested, 0.23% active | inhibition, % at 5 µM;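 active = inhibition above a per-plate limit of that plate's mean compound inhibition plus 3 SD, cut at about 60% in these data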;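 note: 0% = DMSO wells and 100% = LY294002 at 200 µM; higher means less KLF5 promoter-driven luciferase light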
Ba/F3 V617F tox: loss of viability in JAK2V617F-driven Ba/F3 cells; Ba/F3 EpoR-JAK2V617F viability, ATP luminescence; 220,000 tested, 1.1% active; AID 1446; inhibition, % at 5.6 µM;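 active = inhibition above the campaign mean plus 3 SD over all tested compounds, cut at about 24% in these data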;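 note: cytokine-independent growth of Ba/F3 cells driven by EpoR plus mutant JAK2; 0% = DMSO-treated cells and 100% = JAK inhibitor I control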
APP transl inh: APP translation inhibition | SH-SY5Y APP 5'UTR-luciferase reporter, luminescence | inhibition, % at 2 µM | 190,000 tested, 0.82% active | AID 1285;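 active = inhibition above a set limit, derived from the sample mean plus 3 SD, cut at about 45% in these data; inconclusive = one replicate passes the limit while the other fails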
BaF3 parental: counter-screen for JAK2V617F inhibitors: parental Ba/F3 viability inhibitors; CellTiter-Glo ATP luminescence; inhibition, % at 5.6 µM; 220,000 tested, 1.1% active; AID 1486;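 active = inhibition above a per-campaign cutoff, the mean inhibition of all tested compounds plus 3 SD, cut at about 27% in these data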;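 note: 0% = DMSO wells and 100% = JAK Inhibitor I control wells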
aSyn 5UTR inh: MLPCN primary screen, SNCA 5' untranslated region; alpha-synuclein 5'UTR reporter, inhibitor activity; inhibition, % (tested at 7.5 µM); 300,000 tested, 0.82% active; in the data active = inhibition above about 60%; inconclusive = no clear call, values can overlap the other calls;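 note: H4 neuroglioblastoma cells stably carrying SNCA 5'UTR luciferase fusion; 0% = DMSO wells and 100% = positive control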
IEC-6 cytotox: kills IEC-6 intestinal cells in KLF5 counter-screen. IEC-6 cytotoxicity, luminescence viability. inhibition, % at 5 µM. 290,000 tested, 0.78% active;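 note: 0% = plate median of test compound wells and 100% = cytotoxic reference compound wells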
IEC-6 cytotox cf: confirmation of cytotoxic compounds in rat IEC-6 intestinal epithelial cells | shares compounds with IEC-6 cytotox | IEC-6 rat intestinal epithelial viability, luminescence | inhibition, % at 5 µM | 1,900 tested, 63% active;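 note: 0% = vehicle and 100% = reference cytotoxic drug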
* marks the source's active call; other numbers are inactive results; ? = inconclusive; / = no result given. Cut-off read from the data, not from the text of the source, unless noted: active = inhibition above about 22%; inactive = the rest.

SMILES | KLF5 inh | Ba/F3 V617F tox | APP transl inh | BaF3 parental | aSyn 5UTR inh | IEC-6 cytotox | IEC-6 cytotox cf
Cc1nnc(N/N=C\c2ccc(-c3ccccc3[N+](=O)[O-])o2)n1N | -85.4 | 1.5 | 0.2 | 10.6 | -75.0 | 57.8* | -4.5
COc1cc(OC)cc(C(=O)c2c(C)c(C#N)c3ccccn23)c1 | 57.5 | / | / | / | 51.5 | 51.6* | 17.6
CCOC(=O)c1[nH]c(C)c(/C(O)=C2\C(=O)C(=O)N(CCCN3CCOCC3)C2c2cccs2)c1C (stereo not drawn) | 32.9 | 69.7* | / | 71.8* | -34.3 | 58.7* | 10.0
CCCC(=O)Nc1ccc(C(=O)Nc2nnc(COCC)s2)cc1 | -5.5 | -4.9 | -11.2 | 2.0 | -5.3 | 7.3 | /
Cc1cccc(NC2=NC(C)(C)N=C(N)N2)c1 | 20.0 | 98.9* | 4.4 | 101.1* | 98.4* | 77.0* | 70.2*
C/C(=N\NC(=O)c1cc(C2CC2)nc2ccccc12)c1ccc(O)cc1O | 60.7 | / | / | / | 73.7* | 51.0* | 43.4*
CC(=O)Nc1ccc2nc(NC(=O)c3ccc([N+](=O)[O-])o3)sc2c1 | -31.8 | / | / | / | -100.0 | 56.5* | 13.1
CN(Cc1ccccn1)C(=O)CC1C(=O)NCCN1Cc1ccc(F)cc1Cl (stereo not drawn) | -10.4 | / | / | / | -13.1 | 8.8 | /
O=C1CC(=O)N(CCNc2ncc(C(F)(F)F)cc2Cl)C(=O)N1 | -10.6 | -0.4 | -8.6 | 0.9 | 7.2 | -2.5 | /
O=C1COc2ccc3ccccc3c21 | -52.4 | / | / | / | -1.2 | 0.8 | /
CCN1CCCC1CNC(=O)C1CCN(Cc2nc(-c3cccc(Br)c3)oc2C)CC1 (stereo not drawn) | 11.6 | 11.8 | -4.9 | 31.2* | 14.3 | 49.2* | 98.8*
CC(=O)N1CCN(c2ccc(NC(=O)c3ccc4c(c3)OCO4)cc2)CC1 | -12.7 | -2.6 | 8.0 | 1.6 | 6.3 | -1.1 | /
O=Nc1c(-c2cccc([N+](=O)[O-])c2)nc2ncccn12 | -7.5 | -5.8 | / | 0.1 | 42.5 | -5.7 | /
O=C(CCN1C(=O)/C(=C/c2ccccc2Cl)SC1=S)Nc1ccccc1C(=O)O | -21.2 | / | / | / | -2.6 | -13.4 | /
O=C1CN(C(=O)/C=C/c2ccccc2F)c2ccccc2N1 | -55.4 | -4.6 | -33.1 | 2.4 | -24.3 | 0.3 | /
Cc1ccccc1CC1(CO)CCCN(Cc2nc(-c3cccs3)oc2C)C1 (stereo not drawn) | 8.8 | 0.4 | 2.4 | 7.3 | 2.8 | -8.2 | /
CCOC(=O)c1ccc(-c2c(-c3cc(OC)c(OC)c(OC)c3)noc2C)cc1F | 59.3 | / | / | / | ? | 76.4* | 57.2*
COc1cccc(-n2nc(C#N)c(Cl)cc2=O)c1 | 11.6 | 8.1 | 91.3* | -10.2 | 16.7 | 28.1* | 29.2*
NCC(=O)Nc1ccc(Cl)cc1C(=O)c1ccc[nH]1 | -26.7 | 58.3* | / | 37.5* | -23.4 | 31.0* | 9.3
CCOc1ccc(N2C(=O)C(CC(=O)Nc3ccc(F)cc3)N(Cc3ccccn3)C2=S)cc1 (stereo not drawn) | -0.3 | -1.0 | 18.2 | 7.5 | 8.3 | 4.5 | /
CCC[C@@H](CNC)NC[C@H](Cc1ccccc1)NCCCCc1ccccc1 | -22.3 | / | / | / | -15.5 | 23.8* | 101.1*
Cc1nc2ccc(NC(=O)c3cncc(Br)c3)cc2s1 | 39.0 | 79.7* | / | 60.0* | -87.1 | 87.6* | -4.0
COc1cccc(CNC(=O)C(CC(C)C)NC(=O)c2ccccc2C)c1 (stereo not drawn) | -5.7 | / | / | / | -21.9 | 6.8 | /
COc1ccc(-c2c(NC(=O)CC(C)C)n(C)c3ccccc3c2=O)cc1OC | -35.0 | / | / | / | -10.0 | 5.4 | /
O=C(NC1CCN(Cc2ccc(Cl)c(Cl)c2)CC1)c1ccccc1 | -44.6 | / | / | / | 7.2 | 4.2 | /
SMILES | KLF5 inh | Ba/F3 V617F tox | APP transl inh | BaF3 parental | aSyn 5UTR inh | IEC-6 cytotox | IEC-6 cytotox cf
COc1ccc(OC)c(C(=O)c2ccc(C(=O)c3cc(OC)ccc3OC)cc2)c1 | -37.7 | -4.2 | -1.1 | 0.2 | 17.4 | 1.6 | /
C=CCc1ccc(O)c(-c2ccc(O)c(CC=C)c2)c1 | -31.1 | 5.4 | -5.5 | -9.0 | -5.2 | 4.9 | /
O=C(Nc1ccccc1)c1cccc(=O)o1 | -13.1 | -2.2 | / | -1.9 | 30.9 | -2.2 | /
Cc1cc(C(C)(C)C)cc(C)c1C[n+]1ccc2ccccc2c1 | -21.1 | / | / | / | 7.4 | 27.7* | 22.3*
CCOC(=O)c1sc(N)c(C(=O)Nc2ccccc2OC)c1C | 12.0 | 39.6* | 46.8* | 35.9* | 30.4 | 37.8* | 46.4*
CNC(=S)Nc1cccc(-c2cnc3ccccc3n2)c1 | -112.4 | / | / | / | -143.8 | 1.7 | /
Cc1ccc(S(=O)(=O)[N-]c2nc3ccccc3nc2-[n+]2cc(C)cc(C)c2)cc1 | -10.5 | -3.0 | / | 0.8 | 6.3 | -3.5 | /
O=C(Nc1nnc(-c2ccc(F)cc2)o1)c1ccc(S(=O)(=O)N2CCOCC2)cc1 | 59.3 | / | / | / | 38.7 | 39.9* | 12.6
CC(=O)c1cccc(CN2CCC(C(=O)Nc3cccc(-c4ccn[nH]4)c3)CC2)c1 | 6.2 | / | / | / | -11.7 | -1.8 | /
Cc1ccc(C(=O)NCC(=O)NCC(=O)OCc2ccc(F)cc2)cc1 | -16.2 | -1.5 | -31.7 | -2.0 | 24.9 | -3.7 | /
CC1(C)CC(N2CCCCC2)=CC(=[N+]2CCCCC2)C1 | -13.7 | 84.4* | 7.6 | 67.9* | 0.3 | 23.4* | 25.3*
CCOc1cc(/C=C2\CCCC(C(=O)C(F)(F)F)=C2O)ccc1O | 7.4 | -2.1 | -17.3 | 1.0 | -20.0 | 5.5 | /
O=C1C=C(c2ccccc2)CC(c2cccs2)C1n1cnc([N+](=O)[O-])c1 (stereo not drawn) | -12.1 | 1.0 | 2.9 | 2.9 | 28.2 | 8.4 | /
Cc1cc2nc(C3CCN(Cc4nnnn4Cc4ccccc4)CC3)[nH]c2cc1C | 22.9 | 72.3* | 39.8 | 68.3* | 74.2* | 71.8* | 52.1*
COc1cccc(/C=C2\SC(=S)N(CCC(=O)NC3C=CS(=O)(=O)C3)C2=O)c1 (stereo not drawn) | -31.8 | / | / | / | -29.3 | -2.1 | /
CCS(=O)(=O)c1ncc(Cl)c(C(=O)Nc2ccc(S(=O)(=O)N3CCCC(C)C3)cc2)n1 (stereo not drawn) | 55.3 | / | / | / | 72.2* | 101.4* | 4.1
O=C(Nc1ccc(Cl)c(Cl)c1)Nc1ccon1 | 16.6 | / | / | / | -69.4 | 74.0* | 58.1*
Cc1ccc(NC(=O)Cn2c(=O)cnc3ccccc32)cc1S(=O)(=O)N(C)C | 5.1 | 4.6 | -3.1 | 3.5 | 21.4 | 25.4* | 3.1
Cc1cc2nc(/C=C/c3cccnc3)[nH]c2cc1C | 5.7 | / | / | / | 92.1* | 88.2* | 59.1*
Cc1cccc(N2CCN(C(=O)c3c(-c4ccccc4)noc3C)CC2)c1C | 60.7 | / | / | / | 64.6* | 72.2* | 45.2*
CC(C)(C)C(=O)/C(=C/c1ccc(Cl)cc1)n1cncn1 | 19.3 | / | / | / | -173.2 | 29.1* | 19.4
Cc1ccc2[nH]c3c(c2c1)CN(C(=O)CN1CCN(c2cccc(C)c2C)CC1)CC3 | -25.7 | -1.8 | -8.7 | 4.3 | 14.6 | -1.5 | /
C=CCSc1nsc(NC(=O)Nc2ccc(F)cc2)n1 | -12.8 | / | / | / | 10.0 | 31.7* | 47.9*
CC(C)c1ccc(NC(=O)C(c2ccccc2)N2CCN(C(=O)c3ccco3)CC2)cc1 (stereo not drawn) | -52.9 | -2.0 | -33.4 | 6.2 | -14.2 | 46.0* | 16.3
CCC(C)(C)c1nnc(NC(=O)CCC2CCCCC2)s1 | / | / | / | / | 19.9 | / | /
